# Bioassay records (PubChem)
# NSD2 HMT inh: inhibitors of human histone methyltransferase NSD2 | O96028 | NSD2 peptide methylation, AlphaScreen, 120 min | inhibition, % at 12.5 µM | hit rate 0.54% among 310,000; in the data active = inhibition above about 50%
# PAX8 reporter: inhibitors of PAX8 transcriptional activity in RMG-I cells; RMG-I TPO-luciferase reporter, SteadyGlo, 24 h; inhibition, % at 12.6 µM; hit rate 1.2% among 360,000;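 active = mean replicate inhibition at least 60% with every replicate also reaching 60%; inconclusive = only one of the two criteria is met; inactive = mean below 60% and not all replicates reaching 60%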;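 note: luciferase light reporting Pax8 driven TPO promoter activity; plate controls were median of neutral control wells for no effect and mitoxantrone controls for full effect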
# HIV Env fusion: blocks HIV Env-driven cell-cell fusion; HeLa-JRFL Env/CEM21 cell fusion, luciferase; AID 651610; hit rate 1.1% among 360,000; inhibition, % at 12.3 µM;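 active = mean replicate inhibition score of at least 50 and every replicate individually at or above 50; inconclusive = only one of the two criteria met; inactive = mean below 50 and not all replicates reaching 50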;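 note: 0% = plate neutral controls and 100% = maraviroc near 300 nM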
# Shn3 inh set2: Schnurri-3 reporter inhibition in Clone20 osteoblasts; Clone20 osteoblast Shn3 3'UTR firefly luciferase, 24 h; inhibition, % at 12.5 µM; hit rate 0.52% among 360,000;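 active = mean inhibition of at least 75% with every replicate also reaching 75%; inconclusive = mean inhibition at least 75% but some replicate below; inactive = mean inhibition below 75%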;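 note: 0% = median of neutral control wells and 100% = pilot-screen positive control compound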
# EBV LMP1 NFkB: reduces LMP1-driven NF-kappaB luciferase signal; inhibition, % at 12.5 µM; LMP1-induced NF-kappaB luciferase reporter cells, luminescence; hit rate 0.69% among 350,000; AID 504558; in the data active = inhibition above about 41%; inconclusive = no clear call, values can overlap the other calls;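 note: 0% = neutral control wells and 100% = reference inhibitor control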
# N-glyco inh: N-linked glycosylation inhibition. D54 ERlucT glycosylation luciferase reporter, 24 h; percent of 100 nM tunicamycin response. reporter increase, % at 12.5 µM. hit rate 0.23% among 360,000;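 active = mean luciferase reporter signal, scaled so untreated is 0 and the glycosylation-blocking control 100, at or above a set limit in every replicate; inconclusive = mean reaches the limit but not every replicate does; inactive = mean below the limit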;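 note: luciferase carries N-glycosylation sites so blocking glycosylation raises the light; 0% = median of neutral control wells and 100% = median of 100 nM tunicamycin wells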
# AlphaScreen art: interferes with AlphaScreen signal, flagging NSD2 false positives; AlphaScreen artifact counterscreen, preloaded methylated H4 peptide; hit rate 9.4% among 1,500; AC35, µM (highest dose often 10 µM), for the others: top-dose activity change, negative = signal loss; AID 1053174; shares compounds with NSD2 HMT inh; call rule not given here
# Starred values were filed as active, the others as inactive; ? = inconclusive; · = not tested or not shown; [ ] = remark or other dose. Most compounds without a hit are left out; they make up all but 2.8% or so of the library.
SMILES,NSD2 HMT inh,PAX8 reporter,HIV Env fusion,Shn3 inh set2,EBV LMP1 NFkB,N-glyco inh,AlphaScreen art
COc1cccc(C(=O)Nc2ccc3c(c2)C(=O)N(C)[C@H]2CC[C@H](CC(=O)N[C@H](C)c4ccccc4)O[C@H]2CO3)c1,·,5,·,·,·,·,·
O=C(CN1CCOCC1)NCCNC(=O)CN1CCOCC1,60*,-11,13,5,-8,1,-4%
CCC(=O)N(C)C[C@H]1Oc2cc(C#CCC3CCCC3)ccc2S(=O)(=O)N([C@H](C)CO)C[C@@H]1C,·,20,-12[16.7 µM],·,·,·,·
CNCc1ccc(OCc2ccccc2)c(OC)c1,53*,-26,-50,-24,20,-1,-1%
Oc1ccc(-c2csc(Nc3cccc4ccccc34)n2)cc1O,51*,12,-4,87*,-4,4,-17%
COc1cc(N(C)C)ccc1C=c1c2ccccc2n2c1cc(-c1ccccc1)[n+]2C,85*,88*,5,95*,2,9,1.5µM*
CCOc1ccc(Nc2nc(N)nc(CN3CCN(c4ccccc4F)CC3)n2)cc1,4,-22,14,33,4,0,·
CC(C)CC#Cc1ccc2c(c1)O[C@H](CN(C)S(=O)(=O)c1cccc(F)c1)[C@H](C)CN([C@@H](C)CO)S2(=O)=O,·,·,45[16.7 µM],·,·,·,·
Cc1[nH][nH]c(=O)c1C(c1ccc(-c2ccc(F)cc2)o1)c1c(C)[nH][nH]c1=O,156*,-7,16,-2,13,18,0%
Cn1c(NNC(=O)c2c(F)cccc2F)cc(=O)n(C)c1=O,62*,17,-8,-21,4,1,-4%
Cc1noc(C)c1S(=O)(=O)N(C)C[C@H]1OCCCC[C@@H](C)Oc2ccc(NC(=O)Cc3ccccc3)cc2C(=O)N([C@H](C)CO)C[C@@H]1C,·,-5,-40[16.7 µM],·,·,·,·
C[C@H]1CCCCO[C@H](CN(C)C(=O)CCC(F)(F)F)[C@@H](C)CN([C@@H](C)CO)C(=O)c2cc(NS(=O)(=O)c3ccc(F)cc3)ccc2O1,·,-13,34[16.7 µM],·,·,·,·
CC(C)(C)c1[nH]nc2c1C(C1C=CCCC1)C(C#N)=C(N)O2 (stereo not drawn),127*,·,-380,-14,0,2,-6%
O=C(/C=C/c1ccc(OCCCF)cc1)N1CCN(Cc2ccccc2)CC1,70*,14,4,24,5,-3,-2%
COc1cccc(CN2C(=O)C(C)N(C(=O)c3c(F)cccc3F)c3ccccc32)c1 (stereo not drawn),104*,20,48,79,18,-3,-8%
CCc1ccc(-c2cc(C)no2)cc1S(=O)(=O)N1CCN(c2ccc(F)cc2)CC1,50*,39,13,14,8,1,-5%
Cc1noc(C)c1NC(=O)N(C)C[C@@H]1Oc2ccc(NS(=O)(=O)c3ccccc3)cc2CC(=O)N([C@@H](C)CO)C[C@H]1C,·,18,8[16.7 µM],·,·,·,·
C[C@@H](NC(=O)c1nc[nH]c1C(=O)N[C@@H](CCCCNC(=O)OC(C)(C)C)C(=O)OC(C)(C)C)c1ccccc1,·,30,-33,-6,-16,0,·
O=C(CC(=O)Nc1ccc(Cl)cc1)N/N=C\c1cccc(F)c1,113*,-10,-2,-2,-9,1,2%
COc1cc(C(=O)c2nccc3cc(OC)c(OC)cc23)c([N+](=O)[O-])cc1OC,54*,2,2,32,1,1,-9%
CO[C@H]1CN(C)C(=O)c2ccc(NC(=O)c3ccc(F)cc3)cc2OC[C@H](C)N(C)C[C@H]1C,·,0,3[16.7 µM],·,·,·,·
COc1cc(N)c(C(=O)c2nccc3cc(OC)c(OC)cc23)cc1OC,72*,6,-7,15,-19,1,-2%
CC1(C)C2CCC1(C)C(OC(=O)CSc1nc(N)cc(=O)[nH]1)C2 (stereo not drawn),80*,·,·,-23,-6,2,-4%
CCN(C(=O)/C=C/c1ccc2c(c1)OCO2)c1ccccc1,62*,-7,-7,-11,8,-2,3%
C[C@@H]1CCCCO[C@H](CN(C)Cc2ccc(Cl)c(Cl)c2)[C@@H](C)CN([C@@H](C)CO)C(=O)c2cc(NC(=O)CCC(F)(F)F)ccc2O1,·,56,-78[16.7 µM],·,·,·,·
SMILES,NSD2 HMT inh,PAX8 reporter,HIV Env fusion,Shn3 inh set2,EBV LMP1 NFkB,N-glyco inh,AlphaScreen art
CNCc1ccccc1OCc1ccccc1F,53*,10,-8,5,2,-4,0%
COc1cccc(C#Cc2ccc([C@H]3[C@H]4CN(S(=O)(=O)c5ccccc5C)CC(=O)N4[C@H]3CO)cc2)c1,·,26,·,·,·,·,·
CN(C)C(=O)[C@@]1(Cc2ccccc2N=[N+]=[N-])N=C(c2ccc(OCCCO)cc2)O[C@H]1c1ccccc1N=[N+]=[N-],·,7,8[16.7 µM],·,·,·,·
NC(=O)CSc1nc2ccccc2c(=O)n1Cc1ccco1,0,·,·,-6,-19,2,·
Cc1noc(C)c1NC(=O)N(C)C[C@@H]1OCCCC[C@H](C)Oc2ccc(NS(=O)(=O)c3ccc(F)cc3)cc2C(=O)N([C@@H](C)CO)C[C@H]1C,·,-5,10[16.7 µM],·,·,·,·
N#CC(=C1C=C(Br)C(=NO)C=C1Cl)c1ccc(Cl)cc1,0,13,-5,-3,-19,3,·
CCOC(=O)c1sc2nc(C)nc(NC3CCC(O)CC3)c2c1C (stereo not drawn),91*,-10,-1,-46,-6,3,-5%
Nc1c(C(=O)NCc2ccc(F)cc2)c2nc3ccccc3nc2n1CCCN1CCOCC1,82*,·,22,-32,-14,1,21%
COc1cc([C@@H]2c3cc4c(cc3[C@@H](O)[C@H]3COC(=O)[C@H]23)OCO4)cc(OC)c1O[Si](C)(C)C(C)(C)C,·,47,32,5,6,-11,·
Cc1cccc(S(=O)(=O)N[C@H]2CC[C@@H](CCNC(=O)c3cnccn3)O[C@H]2CO)c1,·,11,2[16.7 µM],·,·,·,·
O=C(Nc1cccc(S(=O)(=O)N2CCCCC2)c1)c1cc2ccccc2o1,·,-10,4,33,-3,-2,·
O=C(CN1CCOCC1)NCCc1ccccc1,-1,3,-14,-3,-5,1,·
O=C(c1ccc(N2CCOCC2)c([N+](=O)[O-])c1)N1CCN(Cc2ccccc2)CC1,120*,15,9,11,6,0,-3%
COc1ccc2[nH]c3c(NCCN(C(C)C)C(C)C)ncnc3c2c1,49,·,·,-18,-38,23,·
COc1cc(NC(=O)c2ccccc2Cl)c2ncccc2c1,-2,27,-26,-7,-11,23,·
Cc1ccc(C(c2nnnn2C(C)(C)C)N(Cc2ccco2)Cc2cccs2)cc1 (stereo not drawn),-2,·,·,24,-6,-9,·
Cc1ccc(N2CCOCC2)c2c1C(=O)c1ccccc1C2=O,57*,-3,-21,2,-15,3,4.3µM*
O=C(O)c1cccc(-n2cccc2/C=N/O)c1,52*,·,-10,-1,2,2,-10%
Cn1cc(-c2ccccc2C(N)=O)c(=O)c2ccccc21,56*,-5,-6,0,2,0,-1%
Cc1cc2c(N)cccc2nn1,99*,·,20,12,-12,6,-6%
